D1 agonist: agonists of human D1 dopamine receptor; hit rate 1% among 360,000; activation, % at 2 µM; P21728; HEK293 T-REx D1 cells, calcium flux, agonist mode; AID 504660; in the data active means activation above about 30%; further: 0% is about no effect
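Inducible HEK293 T-REx D1 cells, force-coupled to calcium signalling, were plated at 4000 cells/well with tetracycline and held overnight at 30 C. After no-wash calcium dye loading, compound-evoked calcium rise over 180 s flagged agonists.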
D3 antag: blocks the human D3 dopamine receptor; D3R cells, DiscoveRx beta-arrestin luminescence, antagonist mode; hits give low values; P35462; max response, negative = inhibition, %; hit rate 2.5% among 360,000; in the data active means max response below about -50%; inconclusive means no clear call, values can overlap the other calls; further: on the % scale 0 is the no-effect control and ±100 the full control effect
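Cells plated overnight at 1500 cells/well, then exposed to library compounds with dopamine controls for 90 minutes at 37 degrees C. DiscoveRx reagent added for 30–60 minutes at room temperature; luminescence read, quantitative HTS format.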
DRD3 agonist: activates the human D3 dopamine receptor. D3R DiscoveRx beta-arrestin cells, luminescence, 90 min. max activation, %. hit rate 0.58% among 410,000. P35462; in the data active means max activation above about 30%; further: 0% is about no effect
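Cells at 1500/well, incubated overnight, then treated with pinned compounds (dopamine as control) for 90 min at 37 degrees C. DiscoveRx reagent added for 30 - 60 minutes at room temperature; luminescence read.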
D1 potentiator: human D1 dopamine receptor positive modulation; P21728; HEK293 TREx D1 cells, calcium flux, dopamine EC20 potentiation; potentiation, % at 10 µM; hit rate 0.036% among 360,000; in the data active means potentiation above about 30%; further: 0% is about no effect
D1 antag: human D1 dopamine receptor antagonism. P21728. activity change, negative = inhibition, % at 10 µM. hit rate 3.2% among 360,000. HEK293 TREx D1 cells, calcium flux, dopamine EC80; hits give low values; in the data active means activity change below about -30%; further: on the % scale 0 is the no-effect control and ±100 the full control effect
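Cells carrying a force-coupled, tetracycline-inducible human D1 receptor report calcium flux. Each well gets a 10 s baseline, compound with 180 s monitoring, then an EC80 dopamine stimulus with a second 180 s kinetic read.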
ERG Ets-DNA blk: blocks human ERG Ets domain binding to DNA; hit rate 0.028% among 370,000; AID 624246; P11308; Potency, µM (top dose mostly 76.9 µM), for inactives: at the highest dose FP activity, negative = inhibition, most hits filed as inhibitors; fluorescence polarization, His-ERG Ets domain / labelled DNA; active means well fitted inhibition curve with a large enough effect in the polarisation, with a control signal flat; inconclusive means small, poorly fitted or top-dose-only effect, or effect the other way, or a change in a side signal; inactive means no such curve, though single readings can be large or run the other way; the % refers to the polarisation;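 further: polarization taken with two DNA probes labelled with fluorescein and Texas red; potency means the concentration at half of the fitted maximal effect; % of control where 0% means no effect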
Target sequence (P11308 whole entry, looked up, the tested form may be a part): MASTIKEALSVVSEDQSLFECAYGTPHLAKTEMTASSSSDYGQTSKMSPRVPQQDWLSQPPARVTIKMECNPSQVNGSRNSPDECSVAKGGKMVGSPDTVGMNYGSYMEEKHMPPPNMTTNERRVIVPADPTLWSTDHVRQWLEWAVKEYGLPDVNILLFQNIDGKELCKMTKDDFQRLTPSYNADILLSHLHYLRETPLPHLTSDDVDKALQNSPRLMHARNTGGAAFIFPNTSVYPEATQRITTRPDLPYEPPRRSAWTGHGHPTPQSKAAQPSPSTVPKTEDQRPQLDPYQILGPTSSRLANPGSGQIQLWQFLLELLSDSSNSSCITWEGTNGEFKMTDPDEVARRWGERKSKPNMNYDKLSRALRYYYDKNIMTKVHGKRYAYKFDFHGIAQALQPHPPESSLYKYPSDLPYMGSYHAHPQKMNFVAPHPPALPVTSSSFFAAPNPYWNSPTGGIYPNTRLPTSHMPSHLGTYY
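His-tagged ERG Ets domain (1 uM in the protein solution; 300mM KCl, 50mM Tris-HCl, 1mM EDTA, 1mM DTT, pH 7.5) received compound, then a probe mix of 5 nM fluorescein-DNA and 100nM Texas-615-DNA. Fluorescence polarization was read for both dyes.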
The depositor's hits bear a star; ? = inconclusive; . = no result given. Hits are enriched below; roughly 6.1% of the tested compounds scored in any of these assays.

SMILES	D1 agonist	D3 antag	DRD3 agonist	D1 potentiator	D1 antag	ERG Ets-DNA blk
CCCC(c1nnnn1Cc1ccco1)N1CCN(c2cc(Cl)ccc2C)CC1 (stereo not given)	1.3	-62.1*	-8.0	0.7	3.3	0.3%
O=S(=O)(c1ccccc1)c1nc(-c2ccc(F)cc2)oc1NCc1ccccc1	4.3	.	7.0	-1.2	8.2	0.4%
CCCC1(C(=O)OCC)NC(c2ccc(O)cc2)C2C(=O)N(c3cccc(C(C)=O)c3)C(=O)C21 (stereo not given)	3.6	-5.5	3.3	0.9	0.6	5.3%
O=C(NN1C(=O)/C(=C/c2cc([N+](=O)[O-])ccc2O)SC1=S)c1ccccc1O	2.8	.	.	2.6	24.4	.
COC(=O)C1=C(C)N(Cc2ccccc2)C(=O)N[C@H]1c1cccs1	2.4	-55.1*	-5.3	-6.8	-15.1	5.7%
COc1ccc(NC(=S)NC(NC(=O)c2cccc(C)c2)C(Cl)(Cl)Cl)c([N+](=O)[O-])c1 (stereo not given)	2.4	-82.2*	-8.0	2.8	2.2	-0.5%
Cc1ccc(CNS(=O)(=O)c2ccc3c(c2)NC(=O)CS3)cc1	5.6	-13.8	-13.1	-3.2	-33.6*	5.4%
Cc1cccc(/C=C2\Sc3ccc(C(=O)N4CCOCC4)cc3N(C)C2=O)c1	5.3	-6.5	-4.0	5.3	-8.7	2.6%
Cc1cccc(OCC(=O)Nc2ccc(C(=O)NCc3cccnc3)cc2)c1	6.9	.	.	-2.5	-15.2	.
COc1ccc(OCC(=O)Nc2ccc3c(c2)nc(CN2CCCC2)n3C)cc1	-1.2	-54.3*	-14.2	-2.1	-9.0	-6.5%
COc1ccc(C2C=C(c3ccc(Br)s3)Nc3ncnn32)cc1OC (stereo not given)	27.6	.	.	-2.5	-16.1	.
O=C1[C@@H]2[C@H](Cc3ccc(O)cc3)N[C@]3(C(=O)Nc4ccccc43)[C@@H]2C(=O)N1c1ccc(F)cc1	-0.9	.	.	4.8	14.7	.
O=c1cc(-c2cccc(F)c2)oc2ccccc12	.	-7.4	-7.0	.	.	-2.6%
Cc1cc(C)c(S(=O)(=O)Cc2ccc(Cl)cc2)c(=O)[nH]1	3.6	12.7	-3.4	0.2	10.5	-1.0%
CC(=O)Nc1ccc(C(=O)Nc2nc(-c3ccccn3)cs2)cc1	2.2	-56.2*	-1.6	5.3	-13.4	3.2%
COc1ccc(C)cc1Nc1n[n+](C)c(-c2ccc(C(=O)O)cc2)s1	0.9	.	.	-4.0	-6.7	.
COc1ccc(Cl)cc1-n1c(=S)sc2c(=O)[nH]c(SCC(=O)NCCC(C)C)nc21	1.1	-6.4	-13.5	-0.7	-0.5	-3.5%
Cc1ccc(-n2c(-c3nn(C)c(C)c3Cl)n[nH]c2=S)cc1	3.3	-57.1*	-3.3	2.0	-2.5	1.8%
Cc1c([S+](=O)([O-])N2CCN([S+](=O)([O-])c3c(F)cccc3F)CC2)sc2ccc(Cl)cc12	1.9	.	.	-1.0	-31.2*	.
O=C(CSc1ccc(C(F)(F)F)cc1[N+](=O)[O-])Nc1ccccc1	37.2*	-15.2	3.3	-8.5	-12.8	.
COc1ccccc1NS(=O)(=O)c1ccc(-c2cc(C)no2)s1	13.1	-0.5	51.4*	-1.9	-3.3	-5.0%
CCCc1n[nH]c2c1C(=O)CC(C)(C)C2	1.7	21.2	-0.1	33.1*	8.8	-2.6%
Cc1ccc(S(=O)(=O)N2CCC(=O)N(C(CO)Cc3ccccc3)CC2)cc1 (stereo not given)	-1.1	2.3	-1.8	-2.9	-43.1*	0.1%
Cc1cc(Cl)ccc1Oc1nccc(N(C)C)c1C#N	10.5	5.6	27.9	-11.1	-36.9*	.
Cn1c(/C(C#N)=C(\O)c2cccc(F)c2)nc2ccccc21	-0.2	-50.7*	0.4	-6.0	-6.6	3.9%
CN(Cc1cccc(F)c1)C(=O)Cc1ccc(S(=O)(=O)N2CCOCC2)s1	4.2	-1.1	0.2	-4.9	-25.3	-6.4%
CC1(C)CC(NC(=O)C2CCCCC2)CC(C)(C)N1	3.6	0.2	-6.6	-2.9	9.4	-2.4%
COc1ccc2c(c1OC)CN1CCc3cc4c(cc3[C@@H]1[C@@H]2O)OCO4	-1.7	-117.3*	-98.9	-11.8	-66.1*	8.2%
COc1ccc(C(=O)/C=C/Nc2ccc(S(=O)(=O)Nc3cccc(C(C)=O)c3)cc2)cc1	1.4	20.4	17.4	-4.8	-14.7	1.9%

Compound activity deposited in PubChem by National Center for Advancing Translational Sciences (NCATS).
